# Data published in a collection of fitness landscapes (doi:10.1126/science.1257360).
# In all, about 140,000 sequences were measured (“enrichment ratio after two sorts for PhoP signalling”: median about 0, highest 2% from about 11 on). The sample holds the highest values, similar sequences and a random draw of the others, so the mix is not that of the screen.
# B1: PhoQ; a variant is named by its letters at X, in order, P23837 (parent)
# chain: MKKLLRLFFPLSLRVRFLLATAAVVLVLSLAYGMVALIGYSVSFDKTTFRLLRGESNLFYTLAKWENNKLHVELPENIDKQSPTMTLIYDENGQLLWAQRDVPWLMKMIQPDWLKSNGFHEIEADVNDTSLLLSGDHSIQQQLQEVREDDDDAEMTHSVAVNVYPATSRMPKLTIVVVDTIPVELKSSYMVWSWFIYVLSANLLLVIPLLWVAAWWSLRPIEALAKEVRELEEHNRELLNPATTRELTSLVRNLNRLLKSERERYDKYRTTLTDLTHSLKTPLXXLQXXLRSLRSEKMSVSDAEPVMLEQISRISQQIGYYLHRASMRGGTLLSRELHPVAPLLDNLTSALNKVYQRKGVNISLDISPEISFVGEQNDFVEVMGNVLDNACKYCLEFVEISARQTDEHLYIVVEDDGPGIPLSKREVIFDRGQRVDTLRPGQGVGLAVAREITEQYEGKIVAGESMLGGARMEVIFGRQHSAPKDE
# Variants of: B1
# Assay: enrichment ratio after two sorts for PhoP signalling (ratio (wild type AVST 3.29)); higher = more functional
# Conditions: with PhoP (E. coli)
row,Variant,enrichment ratio
1,PRFL,≤ 0.25
2,DFQL,≤ 0.25
3,AGMI,16.4
4,AGMG,≤ 0.25
5,AGMS,3.53
6,NSFT,≤ 0.25
7,YKQH,≤ 0.25
8,HDPL,≤ 0.25
9,TNSV,19.4
10,MNIV,≤ 0.25
11,MNSV,16.9
12,ANSV,7.03
13,MNSK,≤ 0.25
14,LNSV,≤ 0.25
15,QING,≤ 0.25
16,PDEL,≤ 0.25
17,TSHN,0.659
18,ENQD,≤ 0.25
19,MKTQ,≤ 0.25
20,TKTQ,12.6
21,LCTQ,≤ 0.25
22,MMTQ,≤ 0.25
23,TMTQ,14.3
24,NNTQ,≤ 0.25
25,TSTQ,16

row,Variant,enrichment ratio
1,KSTQ,≤ 0.25
2,TGTQ,17.7
3,HKTQ,≤ 0.25
4,NGTQ,≤ 0.25
5,TMLA,2.72
6,LGMC,≤ 0.25
7,NWTN,≤ 0.25
8,VCIS,0.315
9,QCCN,≤ 0.25
10,PNLQ,1.01
11,SPYC,≤ 0.25
12,YNMF,≤ 0.25
13,LKVT,≤ 0.25
14,SFHI,≤ 0.25
15,VLMY,≤ 0.25
16,EGRC,≤ 0.25
17,EQYD,≤ 0.25
18,SGTW,≤ 0.25
19,STTQ,6.67
20,SGTQ,17.4
21,TITQ,12.5
22,NMTQ,≤ 0.25
23,SLTQ,6.15
24,TILA,4.43
25,SQTQ,11.3

row,Variant,enrichment ratio
1,KYTQ,≤ 0.25
2,VCDC,≤ 0.25
3,KHCF,≤ 0.25
4,TKQF,≤ 0.25
5,VNQI,≤ 0.25
6,MAYI,21.1
7,NAYE,≤ 0.25
8,MAYV,15.4
9,FDYF,≤ 0.25
10,MAAY,≤ 0.25
11,NAYV,≤ 0.25
12,MAYK,≤ 0.25
13,MEYE,≤ 0.25
14,MAYF,16.5
15,FDYV,≤ 0.25
16,MAYE,33.3
17,MEYF,≤ 0.25
18,MGDQ,≤ 0.25
19,VFQR,≤ 0.25
20,GVSL,5.42
21,GQSH,≤ 0.25
22,YRWT,≤ 0.25
23,FKMN,≤ 0.25
24,IMAN,≤ 0.25
25,MAYM,9.25

row,Variant,enrichment ratio
1,MAYN,16.6
2,MAHE,≤ 0.25
3,MAHF,9.56
4,MAHI,24.7
5,KAYN,≤ 0.25
6,LMFI,≤ 0.25
7,VDKC,≤ 0.25
8,PFWD,3.08
9,SWFV,≤ 0.25
10,FCIG,≤ 0.25
11,AKMH,12
12,HKMH,≤ 0.25
13,ATMH,12.3
14,ATCH,≤ 0.25
15,ATTH,8.31
16,AIMH,4.85
17,QGLS,3.82
18,LDNH,≤ 0.25
19,QEIS,≤ 0.25
20,TEIS,11.4
21,TEIV,≤ 0.25
22,MEIS,13.8
23,NEIS,≤ 0.25
24,MEIV,6.05
25,FGMP,≤ 0.25

row,Variant,enrichment ratio
1,MYAF,≤ 0.25
2,NHMV,≤ 0.25
3,NEMS,≤ 0.25
4,NHMI,≤ 0.25
5,NEMD,≤ 0.25
6,THMI,26.1
7,THMV,8.19
8,SHMI,5.85
9,NEMV,14.8
10,NEMI,29
11,DIIV,≤ 0.25
12,DPWI,≤ 0.25
13,ARSS,0.56
14,QLGI,≤ 0.25
15,HQLC,≤ 0.25
16,HNDG,≤ 0.25
17,HGKL,≤ 0.25
18,YTLC,11.3
19,HKLC,≤ 0.25
20,AYLC,0.263
21,MKLC,≤ 0.25
22,SALC,12
23,YYLC,≤ 0.25
24,TKLC,19.8
25,ATLC,13.2

row,Variant,enrichment ratio
1,FTLC,6.55
2,IILC,≤ 0.25
3,KQLC,≤ 0.25
4,AILC,7.86
5,KVHY,≤ 0.25
6,RTKV,≤ 0.25
7,APDH,≤ 0.25
8,RGMG,≤ 0.25
9,DFLC,≤ 0.25
10,SWLC,≤ 0.25
11,SPLC,≤ 0.25
12,SCLC,12.4
13,SGLC,20.7
14,LWLC,≤ 0.25
15,STLC,13.2
16,KDLC,≤ 0.25
17,KYLC,≤ 0.25
18,SGNS,≤ 0.25
19,TDLC,11.7
20,ADLC,3.37
21,HWIF,≤ 0.25
22,MFWN,≤ 0.25
23,AMSS,9.96
24,WMWY,≤ 0.25
25,SELC,20.4

row,Variant,enrichment ratio
1,SRLC,≤ 0.25
2,SKKC,≤ 0.25
3,TPLC,≤ 0.25
4,LTLC,≤ 0.25
5,GTLC,10
6,TTLC,14.4
7,SFLC,4.52
8,SNLC,11.3
9,SKTC,11.1
10,SKLC,12.6
11,SLLC,7.49
12,VGMT,≤ 0.25
13,NFAS,≤ 0.25
14,AWLG,≤ 0.25
15,PRVI,≤ 0.25
16,THYW,≤ 0.25
17,ELGT,≤ 0.25
18,FGYD,≤ 0.25
19,EVSM,7.73
20,STNM,11.4
21,YTNM,≤ 0.25
22,SQNM,1.65
23,SLNM,≤ 0.25
24,SNGD,≤ 0.25
25,SNGM,15.3

row,Variant,enrichment ratio
1,SNGS,9.33
2,SNNY,8.91
3,SRGY,≤ 0.25
4,SNNM,13.1
5,SNGY,12.6
6,SNRM,≤ 0.25
7,RSCE,≤ 0.25
8,QIIS,≤ 0.25
9,TQLR,2.23
10,LNRD,0.657
11,EFTP,≤ 0.25
12,NIED,≤ 0.25
13,HGTL,6.22
14,MTCK,≤ 0.25
15,MTCM,12.2
16,MHCM,≤ 0.25
17,SYCM,≤ 0.25
18,SVCK,9.8
19,SRCM,9.77
20,SVCE,2.84
21,FDCM,≤ 0.25
22,SVCM,14.2
23,SECM,38.2
24,SDCM,17.2
25,SPCM,≤ 0.25
